{"source": "paper PMC7862700", "about": "“An all-to-all approach to the identification of sequence-specific readers for epigenetic DNA modifications on cytosine”", "test_in_all_cases": "DAPPL (digital affinity profiling via proximity ligation, sequencing); 10 mM Tris-HCl pH 7.5, 50 mM NaCl, 1 mM DTT, 4% glycerol, room temperature, 30 min; GST-TFs on glutathione beads, 16-mer random dsDNA library, 0.1% formaldehyde crosslink after washing; high values mean tight binding", "details_in_all_cases": "protein: recombinant; tags: N-terminal GST; dsDNA, one strand shown", "key": {"[1]": {"biological_target": "T1, FLI1 (Homo sapiens, UniProt Q01543 1-452)", "T1 sequence": "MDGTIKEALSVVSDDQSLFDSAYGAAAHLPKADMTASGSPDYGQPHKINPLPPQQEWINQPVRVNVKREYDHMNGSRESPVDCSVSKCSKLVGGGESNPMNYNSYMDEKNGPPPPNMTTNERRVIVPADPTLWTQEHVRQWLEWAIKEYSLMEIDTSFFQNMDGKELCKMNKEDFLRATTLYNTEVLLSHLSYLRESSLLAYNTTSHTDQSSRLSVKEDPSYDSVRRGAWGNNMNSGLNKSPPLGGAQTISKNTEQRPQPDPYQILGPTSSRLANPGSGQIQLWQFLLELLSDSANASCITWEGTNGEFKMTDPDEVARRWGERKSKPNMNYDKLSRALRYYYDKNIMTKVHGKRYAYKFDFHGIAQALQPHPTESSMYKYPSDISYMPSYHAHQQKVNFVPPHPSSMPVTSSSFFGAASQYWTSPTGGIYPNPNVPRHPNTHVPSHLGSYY", "how_it_was_run": "(§1)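 Human transcription factors fused to GST were expressed in yeast, captured on glutathione beads, given DNA barcodes and pooled with a GST-only negative control. Pools were incubated with 200 nmole of a 16-mer random double-stranded DNA library in Tris/NaCl/DTT/glycerol buffer at room temperature for 30 min. They were then washed, crosslinked with 0.1% formaldehyde, proximity-ligated (BsaI/T4 ligase, 1 h, 37 °C), PCR-amplified and sequenced on an Illumina NextSeq500. Binding signal is each 6-mer's read frequency for a factor divided by its frequency for the GST control.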"}, "[2]": {"biological_target": "T2, ELK1 (Homo sapiens, UniProt P19419 1-428)", "T2 sequence": "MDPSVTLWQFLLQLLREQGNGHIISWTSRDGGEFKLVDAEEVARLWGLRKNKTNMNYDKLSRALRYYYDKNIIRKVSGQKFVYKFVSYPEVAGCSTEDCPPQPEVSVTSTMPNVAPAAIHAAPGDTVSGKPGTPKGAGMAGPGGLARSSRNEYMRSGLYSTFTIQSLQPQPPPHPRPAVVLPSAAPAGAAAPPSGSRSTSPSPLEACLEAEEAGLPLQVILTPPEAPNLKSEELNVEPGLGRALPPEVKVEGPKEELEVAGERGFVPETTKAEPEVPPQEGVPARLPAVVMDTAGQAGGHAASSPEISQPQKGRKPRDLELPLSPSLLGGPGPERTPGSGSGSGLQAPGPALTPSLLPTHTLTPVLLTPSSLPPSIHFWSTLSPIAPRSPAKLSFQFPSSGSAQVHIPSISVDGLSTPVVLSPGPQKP", "how_it_was_run": "as §1"}, "[3]": {"biological_target": "T3, GABPA (Homo sapiens, UniProt Q06546 1-454)", "T3 sequence": "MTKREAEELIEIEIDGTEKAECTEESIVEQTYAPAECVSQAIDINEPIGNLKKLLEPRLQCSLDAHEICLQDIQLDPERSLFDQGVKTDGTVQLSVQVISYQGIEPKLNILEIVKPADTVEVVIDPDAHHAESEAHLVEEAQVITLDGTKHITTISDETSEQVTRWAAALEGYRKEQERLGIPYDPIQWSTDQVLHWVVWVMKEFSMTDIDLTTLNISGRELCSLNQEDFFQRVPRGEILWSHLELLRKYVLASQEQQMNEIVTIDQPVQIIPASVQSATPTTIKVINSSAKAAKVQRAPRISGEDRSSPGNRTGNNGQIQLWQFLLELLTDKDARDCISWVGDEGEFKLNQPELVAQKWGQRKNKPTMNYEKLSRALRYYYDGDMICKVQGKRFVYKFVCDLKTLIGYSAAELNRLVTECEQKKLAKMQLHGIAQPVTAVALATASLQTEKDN", "how_it_was_run": "as §1"}, "[4]": {"biological_target": "T4, ERG (Homo sapiens, UniProt P11308 1-479)", "T4 sequence": "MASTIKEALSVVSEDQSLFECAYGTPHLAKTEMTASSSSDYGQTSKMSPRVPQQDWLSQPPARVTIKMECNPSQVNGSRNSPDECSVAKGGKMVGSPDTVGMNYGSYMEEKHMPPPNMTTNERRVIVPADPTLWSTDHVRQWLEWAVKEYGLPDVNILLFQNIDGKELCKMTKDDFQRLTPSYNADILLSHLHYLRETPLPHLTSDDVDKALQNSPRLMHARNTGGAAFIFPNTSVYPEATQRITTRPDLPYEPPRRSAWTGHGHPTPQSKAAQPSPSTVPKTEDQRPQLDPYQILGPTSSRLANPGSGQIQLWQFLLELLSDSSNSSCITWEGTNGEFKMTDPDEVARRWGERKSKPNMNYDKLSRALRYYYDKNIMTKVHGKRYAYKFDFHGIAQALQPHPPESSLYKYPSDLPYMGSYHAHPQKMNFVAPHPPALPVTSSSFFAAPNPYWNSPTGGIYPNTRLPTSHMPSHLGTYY", "how_it_was_run": "as §1"}, "[5]": {"biological_target": "ELF1 (Homo sapiens, UniProt P32519 1-619)", "sequence (P32519 whole entry)": "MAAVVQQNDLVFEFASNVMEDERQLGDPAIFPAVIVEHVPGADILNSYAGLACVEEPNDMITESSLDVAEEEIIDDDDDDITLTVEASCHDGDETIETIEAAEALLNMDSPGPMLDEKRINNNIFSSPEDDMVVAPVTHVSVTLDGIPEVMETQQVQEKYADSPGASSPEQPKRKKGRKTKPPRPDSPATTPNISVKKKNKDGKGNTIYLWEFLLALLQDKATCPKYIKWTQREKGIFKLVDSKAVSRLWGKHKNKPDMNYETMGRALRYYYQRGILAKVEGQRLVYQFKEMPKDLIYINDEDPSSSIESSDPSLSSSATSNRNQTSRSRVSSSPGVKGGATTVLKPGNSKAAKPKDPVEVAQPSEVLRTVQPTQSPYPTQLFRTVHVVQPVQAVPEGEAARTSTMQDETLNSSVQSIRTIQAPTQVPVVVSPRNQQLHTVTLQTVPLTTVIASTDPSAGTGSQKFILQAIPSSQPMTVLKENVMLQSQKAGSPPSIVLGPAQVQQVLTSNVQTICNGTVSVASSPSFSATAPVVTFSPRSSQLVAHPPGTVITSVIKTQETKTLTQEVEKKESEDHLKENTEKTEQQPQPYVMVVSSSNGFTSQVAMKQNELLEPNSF", "how_it_was_run": "as §1"}, "[6]": {"biological_target": "T5, EHF (Homo sapiens, UniProt Q9NZC4 1-300)", "T5 sequence": "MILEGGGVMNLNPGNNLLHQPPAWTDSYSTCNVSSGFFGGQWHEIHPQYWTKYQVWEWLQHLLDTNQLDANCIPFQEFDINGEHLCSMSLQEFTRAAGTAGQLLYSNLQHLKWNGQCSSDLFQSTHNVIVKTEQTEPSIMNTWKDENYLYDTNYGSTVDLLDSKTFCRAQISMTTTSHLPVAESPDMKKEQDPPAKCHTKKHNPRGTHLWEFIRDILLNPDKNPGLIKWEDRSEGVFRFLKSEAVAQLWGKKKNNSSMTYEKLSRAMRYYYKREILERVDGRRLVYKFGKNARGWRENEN", "how_it_was_run": "as §1"}, "[7]": {"biological_target": "SPI1 (Homo sapiens, UniProt P17947 1-270)", "how_it_was_run": "as §1"}, "[8]": {"biological_target": "SPIB (Homo sapiens, UniProt Q01892 1-262)", "sequence (Q01892 whole entry)": "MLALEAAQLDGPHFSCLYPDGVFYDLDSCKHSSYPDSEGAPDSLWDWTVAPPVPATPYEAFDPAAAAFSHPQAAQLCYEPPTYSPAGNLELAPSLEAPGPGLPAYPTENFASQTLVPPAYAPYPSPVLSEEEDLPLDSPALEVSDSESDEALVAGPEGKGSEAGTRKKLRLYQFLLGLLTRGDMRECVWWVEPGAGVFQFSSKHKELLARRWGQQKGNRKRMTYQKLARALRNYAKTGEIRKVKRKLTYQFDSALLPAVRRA", "how_it_was_run": "as §1"}, "[9]": {"biological_target": "T6, ELK3 (Homo sapiens, UniProt P41970 1-407)", "T6 sequence": "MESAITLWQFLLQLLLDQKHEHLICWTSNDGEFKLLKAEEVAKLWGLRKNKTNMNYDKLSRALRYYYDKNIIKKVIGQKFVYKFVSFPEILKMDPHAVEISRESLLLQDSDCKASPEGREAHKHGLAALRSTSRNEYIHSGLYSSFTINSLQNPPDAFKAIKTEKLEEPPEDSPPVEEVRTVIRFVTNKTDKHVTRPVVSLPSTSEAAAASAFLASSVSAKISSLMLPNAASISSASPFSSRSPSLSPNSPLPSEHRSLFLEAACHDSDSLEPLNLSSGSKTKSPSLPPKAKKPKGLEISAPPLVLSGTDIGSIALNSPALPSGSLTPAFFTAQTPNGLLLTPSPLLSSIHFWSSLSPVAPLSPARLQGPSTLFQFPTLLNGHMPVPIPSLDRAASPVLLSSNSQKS", "how_it_was_run": "as §1"}}}
{"sequence": "CTTTTC", "values": [{"measurement": "binding signal", "setting": "[1]", "result": "1.44 fold enrichment (6-mer frequency, TF over GST control)"}, {"measurement": "binding signal", "setting": "[2]", "result": "1.51 fold enrichment (6-mer frequency, TF over GST control)"}, {"measurement": "binding signal", "setting": "[3]", "result": "1.34 fold enrichment (6-mer frequency, TF over GST control)"}, {"measurement": "binding signal", "setting": "[4]", "result": "1.43 fold enrichment (6-mer frequency, TF over GST control)"}, {"measurement": "binding signal", "setting": "[5]", "result": "1.38 fold enrichment (6-mer frequency, TF over GST control)"}, {"measurement": "binding signal", "setting": "[6]", "result": "1.39 fold enrichment (6-mer frequency, TF over GST control)"}, {"measurement": "binding signal", "setting": "[7]", "result": "1.65 fold enrichment (6-mer frequency, TF over GST control)"}, {"measurement": "binding signal", "setting": "[8]", "result": "1.53 fold enrichment (6-mer frequency, TF over GST control)"}, {"measurement": "binding signal", "setting": "[9]", "result": "1.23 fold enrichment (6-mer frequency, TF over GST control)"}]}
